23 molecules from PubChem BioAssay AID686940 (The Scripps Research Institute Molecular Screening Center, 2013) can be followed below.

The structures appear in SMILES notation. Among all 370,000 compounds or so, about 2,600 (0.7%) were called active. For the sample, actives were picked, then their nearest neighbours and some compounds at random. Unmarked numbers belong to inactive results.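 The calls were made as follows: active = inhibition above a per-plate cutoff, mean inhibition of test wells between control levels plus 3 SD (cut at about 38% in these data); inactive = the rest.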

Chain of COUP transcription factor 2 (Homo sapiens) (P24468 whole entry, looked up): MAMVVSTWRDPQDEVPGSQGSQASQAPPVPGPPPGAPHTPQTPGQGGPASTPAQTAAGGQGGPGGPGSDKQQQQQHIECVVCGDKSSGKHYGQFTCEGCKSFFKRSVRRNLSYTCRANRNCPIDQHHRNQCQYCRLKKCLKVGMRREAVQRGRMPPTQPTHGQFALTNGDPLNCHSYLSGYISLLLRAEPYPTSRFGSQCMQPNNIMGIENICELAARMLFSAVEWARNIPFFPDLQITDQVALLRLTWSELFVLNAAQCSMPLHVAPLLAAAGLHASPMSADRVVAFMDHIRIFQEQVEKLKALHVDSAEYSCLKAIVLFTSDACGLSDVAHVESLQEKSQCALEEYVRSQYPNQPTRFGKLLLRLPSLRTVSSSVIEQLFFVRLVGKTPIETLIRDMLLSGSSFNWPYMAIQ

The assay addresses COUP transcription factor 2 (Homo sapiens) (UniProt P24468). Briefly: NR2F2 transcriptional activity inhibitors, primary screen, cell-based, luciferase reporter, HEK293T, luminescence (AID 686940).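 Also: cells cotransfected with COUP-TFII expression vector driving the NGFI-A reporter; 0% = median of COUP-TF2 test wells and 100% = reporter-only cells.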 Conditions: HEK293T NGFI-A luciferase reporter, at 8.6 µM, hits give high values. (In a reporter assay the amount or activity of a reporter protein is the signal.)
`COc1cc(F)ccc1-c1cc(C(=O)NCC2CCCCC2)[nH]n1`: the inhibition (as a rule, the relative decrease from the control value, in per cent) was -27.9%.

Regarding `COC(=O)C1CN(Cc2ccc(F)cc2)CCS(=O)(=O)N1Cc1ccc(Cl)cc1` (stereo not drawn), the inhibition was 7.77%.

Turning to `CCc1ccccc1OCC(=O)Nc1ccc(C)c(S(=O)(=O)N2CCCCCC2)c1`, the inhibition is 16.9%.

`COc1ccc(N2CCN(CCNS(=O)(=O)c3ccc(C(C)(C)C)cc3)CC2)cc1`: the inhibition was 2.21%.

For the molecule `O=C(NCCCc1ccccc1)[C@H](Cc1ccccc1)NC1(C(=O)NCCc2c[nH]c3ccccc23)CCC1`, the inhibition was 7.14%.

On to `Cc1cc(C(=O)COC(=O)C2CC2)c(C)n1-c1ccc(F)cc1`, for which the inhibition is 56.4% (active).

Regarding `CCn1c(NCCc2ccc(OC)c(OC)c2)nc2c1c(=O)n(C)c(=O)n2C`, the inhibition is -1.49%.

With `COc1ccc(S(=O)(=O)N2CCCCC2)cc1NC(=O)C1CC(=O)N(c2ccc3c(c2)OCCO3)C1` (stereo not drawn), the inhibition was 0.74%.

Regarding `Cc1ccc(-n2c(SCC(=O)Nc3ccc(S(=O)(=O)Nc4nccs4)cc3)nnc2-c2ccncc2)cc1`, the inhibition is 3.85%.

Regarding `COc1ccc([C@H]2OC(=O)C[C@H]2C(=O)N2CCN(c3ccccc3F)CC2)cc1OC`, the inhibition is -8.84%.

For the molecule `CCOC(=O)N1CCN(C(=O)C2CCCN(c3ncnc4c3sc3cccc(F)c34)C2)CC1` (stereo not drawn), the inhibition is -4.38%.

`CN1CCN(Cc2nc3cc(NC(=O)COc4ccc([N+](=O)[O-])cc4)ccc3n2C)CC1`: the inhibition is 10.4%.

In the case of `C=CCN1C(=O)[C@@H](CC(=O)N2CCN(C(=O)OCC)CC2)[C@]2(C(=O)OCC)CCCCC/C=C/12`, the inhibition was 3.11%.

For `COc1ccc(-n2c(SCC(=O)Nc3ccc4cn[nH]c4c3)nnc2-c2cccnc2)cc1`, the inhibition is 9.8%.

`C#Cc1ccc(NC(=O)C2(C)CCN2C(=O)Cc2ccc(-c3ccccc3)cc2)cc1` (stereo not drawn): the inhibition is 66.9% (active).

As to `O=C(Nc1cccc(Cl)c1)OC1CC2CC1[C@H]1CCCCN1[C@H]2Cc1ccccc1` (stereo partly drawn), the inhibition is 14.6%.

In the case of `C=CCN1C(=O)[C@@H](CC(=O)N2CCN(C(=O)c3ccco3)CC2)[C@]2(C(=O)OC)CCCCC=C12`, the inhibition was -0.82%.

As to `COc1cccc(CSc2nnc(-c3cccnc3)n2Cc2ccccc2)c1`, the inhibition is 14.1%.

As for `CN(c1cccc(NC(=O)c2ccc(CN3CCc4ccccc4C3)cc2)c1)S(C)(=O)=O`, the inhibition was 61.4% (active).

In the case of `Cc1ccc(S(=O)(=O)N2CCCCC2)cc1C(=O)N(C)CC(=O)Nc1cccc(F)c1`, the inhibition was -3.43%.

For the molecule `COc1cc(CC(=O)Nc2nc(-c3ccc(F)c(F)c3)cs2)cc(OC)c1OC`, the inhibition is 64.1% (active).

With `O=C(CSc1nc2ccccc2nc1N1CCCCC1)N1CCN(S(=O)(=O)c2cccc([N+](=O)[O-])c2)CC1`, the inhibition is -2.12%.

As for `COc1ccc(Cn2cc(COC(=O)N(C)Cc3ccccc3)nn2)cc1`, the inhibition is 3.65%.
